Screening data as filed in PubChem BioAssay.
Rows were chosen to be rich in hits. Some 0.41% of all compounds tested hit in one or more screens of this group.
YopH PTP inh – inhibitors of Yersinia enterocolitica YopH tyrosine phosphatase | fluorescence Ex485/Em525 | inhibition, % (test concentration not listed) | 0.16% of 140,000 active; in the data active = inhibition above about 50%
RmlCD inh mix – mixture blocks RmlC and RmlD coupled enzyme activity. 0.39% of 110,000 active. inhibition, % at 5.5 µM. RmlC/RmlD coupled enzyme inhibition, 384-well mixture HTS; in the data active = inhibition above about 30%, passing the limit was not always enough; inconclusive = no clear call, values can overlap the other calls
Starred values were filed as active, the others as inactive; ? = inconclusive; . = no result given.

SMILES | YopH PTP inh | RmlCD inh mix
CC(=O)[C@@H]1[C@@H]2C(=O)N(C3CCCCC3)C(=O)[C@@H]2C2c3ccccc3C=CN21 (stereo partly specified) | 6.4 | -7.2
NC(=O)c1cc[n+](CC2=C(C(=O)O)N3C(=O)[C@@H](NC(=O)C(c4ccccc4)S(=O)(=O)[O-])[C@H]3SC2)cc1 (stereo partly specified) | -46.4 | -5.5
Cc1ccc(S(=O)(=O)/N=C2/C=C(C3C(=O)CC(C)(C)CC3=O)C(=O)c3ccccc32)cc1 | 16.6 | -5.3
Cc1ccc(NCN2C(=O)C3CC=C(Cl)CC3C2=O)cc1 (stereo unspecified) | 1.5 | 2.6
Cc1c(O)ccc2c3c(c(=O)oc12)CCCC3 | -29.7 | 69.6
Cc1ccc(S(=O)(=O)/N=C2/C=C(Sc3ncn[nH]3)C(=O)c3ccccc32)cc1 | 99.6* | .
COc1ccccc1C1CC(=O)NC(C)=C1C(=O)OCC(C)C (stereo unspecified) | -20.6 | -11.7
CCC(C)C(NC(=O)C1CCC(C)CC1)C(=O)NC1CCN(Cc2ccccc2)CC1 (stereo unspecified) | . | 6.6
Cc1cc(C)n(/N=C/c2ccc(C(C)C)cc2)c(=O)c1C#N | -23.7 | .
O=c1oc2cc(O)ccc2c2ccccc12 | -14.7 | -12.3
O=C1C=Cc2ccccc2C1=O | 62.5* | -33.9
COCCNc1cc(C)nc2c3c(C)cc(C)nc3nn12 | -46.0 | 58.1*
CC(O)C(O)C(O)C(O)/C=N/NC(=O)c1ccccc1 (stereo unspecified) | -11.4 | .
COC(=O)[C@@]1(Cc2ccccc2)[C@H]2c3cc(C(=O)N4CCCC4)n(Cc4ccsc4Br)c3C[C@H]2CN1C(=O)c1ccccc1 | -21.2 | -10.8
COc1ccc(CN2C(=O)c3ccccc3C(/C=N\OCc3ccc(F)cc3)C2=O)cc1 (stereo unspecified) | 59.2* | 3.1
CCN(CC)Cc1c(O)ccc2c(-c3ccccc3)cc(=O)oc12 | -32.2 | -8.4
COC(=O)CCC(=O)OC1(C)C(=O)C=C2C=C(C3CC3)OC=C2C1=O (stereo unspecified) | . | -7.1
CCOc1ccc(C(=O)NC(=S)Nc2ccc(NC(=O)c3ccco3)c(C)c2)cc1[N+](=O)[O-] | -7.5 | .
Nc1c(NCc2ccccc2F)c(=O)[nH]c(=O)n1Cc1ccccc1 | 64.0* | -21.1
CCOc1ccc2nc(NC(=O)c3cccc(-c4cc5ccccc5oc4=O)c3)sc2c1 | -4.3 | .
CCN(CC)Cc1c(O)c(Cl)cc2c3c(c(=O)oc12)CCCC3 | -13.2 | .
CC(C(=O)N1CCc2ccccc21)N1CCc2ccccc2C1 (stereo unspecified) | -2.5 | -12.9
S=C(NCCc1ccccn1)Nc1cccc(Cl)c1 | -24.6 | .
O=C1C(Cl)=C(NCCCO)C(=O)c2ccccc21 | -19.9 | 8.5
CCN(CC)c1ccc(NC(=O)c2cc(OC)cc(OC)c2)c(C)c1 | -112.5 | .
SMILES | YopH PTP inh | RmlCD inh mix
CN1c2ccccc2N(C)C1(C)c1ccccc1 | 85.2* | .
CCSc1nnc(NC(=O)C(NC(=O)c2ccc(Cl)cc2)C(C)C)s1 (stereo unspecified) | -29.2 | .
CCCCCCc1cc2cc(-c3nnc(-c4cc(OC)c(OC)c(OC)c4)o3)c(=O)oc2cc1O | -10.3 | 68.8*
CC(=O)NC1=C(N(C)C2CCS(=O)(=O)C2)C(=O)c2ccccc2C1=O (stereo unspecified) | 74.0* | .
O=C1c2cccc(Cl)c2C(=O)c2c1cccc2N1CCCC1 | -0.2 | -6.7
CN1CCc2c(sc3c2C(=O)NC(c2ccco2)N3)C1 (stereo unspecified) | -31.1 | 6.6
C=C1CCN([C@H](C(=O)OCc2cccc(C)c2)C(C)C)S(=O)(=O)c2ccccc21 | . | 6.6
CCOc1ccc(C(=S)N2CCOCC2)cc1OC | 50.5* | -9.7
COCCCn1c(SCC(=O)NCc2ccccc2)nc2ccccc2c1=O | -25.4 | -4.9
CN(C)c1cccc(C(=O)OCc2cc(=O)oc3cc(O)ccc23)c1 | 10.4 | 59.3
Cc1cc(C)c2c(n1)nn1c(NCCN3CCOCC3)cc(C)nc21 | -27.8 | 57.8*
O=C(NCc1ccco1)C1CCCN(S(=O)(=O)Cc2ccccc2)C1 (stereo unspecified) | -23.8 | -8.6
COc1ccc(C2C=C(c3cccs3)Nc3nc(CCCO)nn32)cc1 (stereo unspecified) | -15.2 | 44.0*
COc1ccc(C2/C=C\CN(Cc3ccco3)CC(=O)N2Cc2ccc(F)cc2)cc1 (stereo unspecified) | . | 0.1
O=C(CSc1nnc(-c2ccccc2NC(=O)c2ccccc2)o1)OC1CCCCC1 | -5.1 | 1.4
Cc1cccc(Oc2nc(CN3CCOCC3)nc3sc4c(c23)CCCC4)c1 | -16.8 | .
CCCOc1ccc2oc(=O)c3c(c2c1)CCCN3C(=O)CN1CCCC(C(=O)OCC)C1 (stereo unspecified) | -8.7 | -9.6
CCc1cccc(NC(=O)CSc2nc3c(c(=O)[nH]2)CCCC3)c1 | -26.8 | .
CCCC[C@@H]1CN=C(N)N1CC(C)(C)C | . | 2.6
CCOc1ccc(-c2nnc3ccc(SCC(=O)Nc4nc5ccccc5s4)nn23)cc1 | 65.5* | .
COP1(=O)C=C[C@H](N(Cc2ccccc2)S(=O)(=O)c2ccccc2[N+](=O)[O-])[C@@H](C)O1 (stereo partly specified) | . | -0.9
N#CCC(CNc1ncc(C(F)(F)F)cc1Cl)OC(=O)c1cccc([N+](=O)[O-])c1 (stereo unspecified) | -30.0 | 6.7
CCc1ccc(NC(=O)c2c(Cl)nc(C)c(Cl)c2C)cc1 | -15.6 | .
Cn1cc(-c2nnnn2-c2cccc(C(F)(F)F)c2)c(C(F)(F)F)n1 | -31.3 | 3.1
CCOc1cc(-c2c(C#N)c(N)nc3c2CCc2ccccc2-3)ccc1O | -23.3 | .
SMILES | YopH PTP inh | RmlCD inh mix
O=C(CSc1ncn[nH]1)c1ccc2c(c1)OCO2 | 57.4* | 9.1
COc1cc(NC(=O)COc2ccc(Cl)cc2)ccc1-c1cc2ccccc2oc1=O | -16.7 | .
CCCCCCc1cc2cc(-c3nnc(-c4ccccc4O)o3)c(=O)oc2cc1O | -26.8 | 162.2*
CCOC(=O)c1cc2c(=O)n3cccc(C)c3nc2n(CC2CCCO2)c1=NC(C)=O (stereo unspecified) | 0.2 | .
CCN1C(=O)N(c2cccc3ccccc23)C(C)=CC1(C)C | 9.1 | -4.6
Cn1nc(-c2ccc(Cl)cc2)nc2c(=O)n(C)c(=O)nc1-2 | 101.2* | -85.9
O=c1[nH]c(Nc2ccccc2)cc2ccccc12 | 101.2* | -9.7
CC(=O)[C@@H]1[C@@H]2C(=O)N(c3ccc(F)c(Cl)c3)C(=O)[C@@H]2C2c3ccccc3C=CN21 (stereo partly specified) | 70.6* | 4.3
C/C=C/C(=O)Nc1cccc(C2=NOC3(C2)C[C@@H](C(N)=O)N(C(=O)/C(C)=C/C)C3)c1 (stereo partly specified) | . | 7.3
CCCCCCCC#Cc1ccccc1/C=N/S(=O)c1ccc(C)cc1 (stereo unspecified) | -27.3 | .
COc1ccc2c(c1)c(=O)cc(C)n2CC(=O)NCc1ccco1 | 92.6* | -11.0
COc1ccc(C2=Nc3cccc4cccc(c34)N2)cc1 | -21.2 | .
COCCNC(=O)COc1ccc(Br)cc1Cl | -12.9 | -8.6
C/C(CC1CC2=C(CC1(C)C)C(C)(C)CCC2)=N\NC(N)=S (stereo unspecified) | -4.5 | -7.9
O=C1C(N2CCOCC2)=C(n2nnc3ccccc32)C(=O)c2ccccc21 | 68.7* | -8.7
CCOC(=O)c1nc(N)c(=O)n(-c2ccc(C)cc2)n1 | -28.2 | 6.8
CC(=O)Nc1cc(OC(C)=O)c2nonc2c1OC(C)=O | 75.9* | -5.8
CCn1c(-c2cc(OC)c(OC)c(OC)c2)n[nH]c1=S | 95.7* | -11.9
CCc1nnc(NC(=O)CCC(=O)NCCc2ccc(OC)c(OC)c2)s1 | -43.5 | .
O=c1c(-c2ccc3c(c2)OCCO3)coc2c(CN3CCOCC3)c(O)ccc12 | -34.7 | 13.1
Cc1c(C)n(C)c2ccc(C(=O)Nc3cccc4ccccc34)cc12 | -13.1 | 4.1
CC(C)n1c2ccccc2c2nnc(SCC(=O)OCN3C(=O)c4ccccc4C3=O)nc21 | -7.2 | 117.4*
CCOC(=O)c1c(C)oc2c1c(C=NCc1ccccn1)c(O)c1ccccc12 | 56.6* | .
O=C(O)CCCCC1CCSS1 (stereo unspecified) | . | 73.5*
